Results: PubChem BioAssay (NCI)
About 83,000 compounds went through this panel and 20% of them were active in at least one assay; those are over-represented in the sample as a whole.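 Negative percent growth values reflect cell death: -40 means 40% of the cells present at the start died, and -100 means all died.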 Unmarked numbers belong to inactive results. Activity calls are given as the source filed them. Rule for the calls: active = growth percent below 10; inactive = the rest.

Experiments:
Experiment in all cases: NCI-60 one-dose screen, 48 h (100 = growth as untreated, 0 = no growth, -100 = all killed)
Conditions in all cases: 10 µM
[1] = tested on: HCT-15 colon
[2] = tested on: HT29 colon
[3] = tested on: SNB-75 CNS
[4] = tested on: SNB-19 CNS
[5] = tested on: U251 CNS
[6] = tested on: PC-3 prostate
[7] = tested on: SK-MEL-5 melanoma
[8] = tested on: UACC-62 melanoma
[9] = tested on: LOX IMVI melanoma
[10] = tested on: SK-MEL-28 melanoma

Compound | growth [1] | growth [2] | growth [3] | growth [4] | growth [5] | growth [6] | growth [7] | growth [8] | growth [9] | growth [10]
COc1ccc(NC(=O)CCn2cnc3c(cc(-c4ccccc4)n3-c3ccccc3)c2=O)cc1 | 98.6% | 102% | -10.5% (active) | 57.2% | 77.4% | 86.6% | 91% | 92.4% | 66.4% | 101%
CN(C)c1ccc2c(c1)OC(N)=C(C#N)C2c1ccc2c(c1)CCO2 (stereo not given) | 18% | 9% (active) | 40.8% | 31.4% | 21.7% | 24.1% | 10.3% | 34.8% | 29% | 57.6%
COc1cc(C)c2sc3ccccc3c(=O)c2c1NCCN(C)C | 39.3% | 16.3% | 50.5% | 65.2% | 44.8% | 53.4% | 36.9% | -90.3% (active) | 26.4% | 54.1%
CCC(CCNc1cc(OC)cc2cccnc12)CN1C(=O)c2ccccc2C1=O (stereo not given) | 93.1% | 105% | 84% | 103% | 102% | 89.2% | 105% | 97.5% | 90.6% | 117%
Cc1cc(Cl)ccc1Nc1nc(C(F)(F)F)ccc1C(=O)N/N=C/c1ccccc1Cl | 22.9% | 14.7% | 37.9% | 29.5% | 22.5% | 8.2% (active) | -54.4% (active) | -4.83% (active) | 20.1% | 37.2%
CCOC(=O)Nc1ccc2c(c1)C(=O)N(CC)c1ccccc1O2 | 14.4% | -3.19% (active) | 27.3% | 31.7% | 18.7% | 33.8% | -28% (active) | 21.5% | 15.1% | 63.4%
COc1ccc(C(=O)/C=C/c2cc(-c3ccc(OC)c(OC)c3)n[nH]2)cc1OC | -68.1% (active) | -61.1% (active) | -0.863% (active) | 2.04% (active) | -94.5% (active) | -36.2% (active) | 4.15% (active) | 16.3% | -86.8% (active) | -65.5% (active)
Nc1nc2c(nnn2C2CC(O)C(CO)O2)c(=O)[nH]1 (stereo not given) | 41.6% | 51.4% | 61.8% | 94.3% | 54.3% | 26.5% | 87% | 25% | 19.5% | 87.5%
CCOc1cc(Br)c(C(C)NC(=O)c2cccc(OC)c2)cc1OCC (stereo not given) | 59.8% | 17.7% | 76.7% | 98.3% | 58.4% | 64.9% | 45.1% | -56.2% (active) | 73.4% | 5.81% (active)
COc1cc(-c2nc3ccc(C)cc3[nH]2)ccc1OCC(=O)N=Nc1c(O)[nH]c2ccccc12 | 52.7% | -77.1% (active) | -34.8% (active) | -75.2% (active) | -96.3% (active) | -63.8% (active) | 29.1% | -83.1% (active) | -97.7% (active) | -77.5% (active)
O=NN(CCCl)C(=O)Nc1ccc(NC(=O)N(CCCl)N=O)cc1 | 94.5% | 115% | 64% | 68.6% | 55.7% | 86.5% | 97.1% | 63.9% | 58.5% | 98.8%
COc1ccc(Cn2cc3c(c2-c2ccccc2)CC(C)(C)c2cnoc2-3)cc1 | 34.8% | 12.5% | 13.1% | 55.2% | 43.8% | 28.8% | 13.1% | 54.6% | 35.1% | 58.7%
NS(=O)(=O)c1ccc(N2N=C(c3ccc(-c4ccccc4)cc3)CC2c2ccc(Cl)cc2)cc1 (stereo not given) | 60.9% | 64.4% | 99.8% | 86.5% | 75.7% | 43.2% | 86.8% | 51.1% | 87.2% | 96.8%
CCOC(=O)Cn1nnc(-c2ccc(OCc3ccccc3F)cc2)n1 | 88.5% | 92.4% | 57.8% | 93.9% | 99% | 89% | 91.5% | 81.4% | 85.2% | 72.9%
N#Cc1cnc2ccc(NCc3cnc[nH]3)cc2c1Nc1ccc(F)c(Cl)c1 | 88.4% | 82% | 86.4% | 76.8% | 58.8% | 70.1% | 87.5% | 83% | 58.2% | 98%
CC(=O)CS(C)(=O)=O | 110% | 107% | 96.9% | 102% | 102% | 103% | 98% | 108% | 101% | 113%
CCCCn1c(=O)[nH]c(N)c(C(c2ccc(Cl)cc2)c2c(N)[nH]c(=O)n(CCCC)c2=O)c1=O | 76.9% | 24.6% | 57.1% | 47.9% | 35.8% | 32% | -11.3% (active) | 41.3% | 41.2% | 44.7%
CCN1CCOC1C(C)C (stereo not given) | 105% | 99.3% | 99.8% | 113% | 102% | 93.4% | 106% | 105% | 102% | 108%
Cc1nn2c(/C=C3/C(=O)Nc4ccc(Cl)cc43)c(-c3ccccc3)nc2s1 | 57.1% | 35.1% | -35.4% (active) | 82.4% | 34.8% | 32.3% | 26.3% | 39.3% | 45.3% | 29.2%
Cc1ccc(S(=O)(=O)Nc2cccc3[nH]c(C(F)(F)F)nc23)cc1 | 28.3% | 4.99% (active) | -4.83% (active) | 39.2% | 29.8% | 17.2% | 7.01% (active) | 36.9% | 41.4% | 38.4%
c1ccc(COCC[P+](c2ccccc2)(c2ccccc2)c2ccccc2)cc1 | 71.9% | 1.21% (active) | -5.5% (active) | 9.79% (active) | 5.43% (active) | -4.87% (active) | -72% (active) | 2.32% (active) | -32.2% (active) | 14.6%
Cc1cc(C#Cc2ccccc2)ccc1-n1c(/C=C/c2cc(O)ccc2O)nc2ccccc2c1=O | -33.6% (active) | 11.8% | 16.2% | 26.6% | 5.85% (active) | 3.46% (active) | -84.5% (active) | -55.6% (active) | -80.6% (active) | -45.3% (active)
CCOC(=O)c1cc(-c2ccccc2)nc(N)n1 | 94.9% | 119% | 84.7% | 92% | 98.3% | 96.6% | 100% | 99.9% | 101% | 111%
COc1ccc(-n2nnc3c(sc4ccccc43)c2=O)cc1 | 102% | 43.8% | -9.25% (active) | 33.7% | 18.9% | 73% | 74.5% | 93.9% | 74.4% | 82.8%
O=c1c2cccc3c(Nc4ccc(Br)cn4)ccc(c32)c2nc3ccccc3n12 | 72% | 94.6% | 44% | 85.9% | 93.6% | 76.7% | 76.2% | 84.8% | 87.2% | 72.9%
Cn1c([N+](=O)[O-])cnc1C=C1C(=O)c2ccccc2C1=O | 23.2% | 56.1% | 51% | 85.1% | 57.2% | 60.1% | 42.6% | 17.5% | 21.7% | 39.2%
Cn1c(=O)c2[nH]c(C(O)c3ccc(Cl)cc3)nc2n(C)c1=O (stereo not given) | 102% | 105% | 80.2% | 95.8% | 99.5% | 87.9% | 107% | 93.6% | 96.6% | 108%
